We go through 66 compounds from PubChem BioAssay AID2058 (Sanford-Burnham Center for Chemical Genomics, 2009).

Among all 290,000 compounds or so, about 150 (0.052%) were called active. Shown is part of a subset that was picked to be rich in actives. Entries with a potency or affinity are not part of this list. A number with no mark means an inactive call.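 Rule for the calls: active = inhibition of at least 50% with at least 30 cells and total cytoplasm GFP at most 10,000,000; inconclusive = under 30 cells or total GFP of 10,000,000 plus; inactive = the rest.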

Chain of G-protein coupled receptor 35 (Homo sapiens) (Q9HC97 whole entry, looked up): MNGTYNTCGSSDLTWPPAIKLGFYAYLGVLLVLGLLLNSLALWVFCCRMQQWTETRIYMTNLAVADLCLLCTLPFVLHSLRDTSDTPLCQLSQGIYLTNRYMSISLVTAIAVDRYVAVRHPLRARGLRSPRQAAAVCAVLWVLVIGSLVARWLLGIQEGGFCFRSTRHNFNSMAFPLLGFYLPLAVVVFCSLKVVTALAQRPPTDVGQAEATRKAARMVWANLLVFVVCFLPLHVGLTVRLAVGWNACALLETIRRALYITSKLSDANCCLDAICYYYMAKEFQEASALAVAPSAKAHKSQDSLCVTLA

This test addresses G-protein coupled receptor 35 (Homo sapiens) (UniProt Q9HC97). Briefly: GPR35 antagonists blocking zaprinast-driven arrestin recruitment, primary screen, imaging, U2OS, beta-arrestin-GFP, zaprinast agonist (AID 2058). To be noted: U2OS GPR35 beta-arrestin-GFP translocation imaging, zaprinast antagonism; at 10 µM; hits give high values. Background: Activated receptors often draw arrestin, which recruitment assays turn into a signal.
Broadly, the inhibition is the relative decrease from the control value, in per cent. Take `COc1ccc(/C=C2\Cc3ccccc3C2=O)cc1OC`: the inhibition was 10.6%.
The figure for `CCN(CC)c1ccc(/C=C(/C#N)C(=O)NC(C)C)o1` is 14.3%.
Then `CCCCn1c(=N)n(CC(=O)c2ccc(OC)cc2)c2ccccc21`, with -0.5%.
The figure for `O=c1ccc2cc3c4c(c2o1)CCCN4CCC3` is 22.1%; for `N#Cc1c(Cl)nc(SCc2ccccc2)nc1-c1ccccc1` it is 10.7%; for `O=C(Cn1cncn1)N/N=C/c1cccnc1` it is -13.5%.
As for `O=C(CCCn1c(=O)[nH]c2cc(Cl)ccc2c1=O)NCCCN1CCCC1`, the inhibition was 1.1%.
On to `O=C(Nc1ccc(Cl)cn1)c1ccc(Oc2ccccc2)cc1`, for which the inhibition was 0.8%.
Then `Cn1cc(CN2CCC(n3nccc3NC(=O)c3ccccc3Cl)CC2)cn1`, with -15.2%; and `O=C(/C=C/c1ccc2ccccc2n1)c1cc(Cl)ccc1O`, with 7.6%; and `O=C(CSc1nc2cc(Cl)ccc2c(=O)n1Cc1ccco1)Nc1ccc(S(=O)(=O)N2CCOCC2)cc1`, with -2.6%.
The figure for `N=C1/C(=C\c2ccc(-c3cccc(Cl)c3)o2)C(=O)N=C2SC=C(c3ccccc3)N12` is -1.6%.
`N#C/C(=C/c1ccc(N2CCOCC2)o1)C(=O)NC1CCCCC1`: the inhibition is 9.2%.
For `CCN(CC)S(=O)(=O)c1ccc(Cl)c(NC(=O)c2cc(Cl)ccc2Cl)c1`, the inhibition was 7.1%.
Consider `CC(=O)N1CC=C2C(C#N)=C(N)C(C#N)(C#N)C(C)C2C1` (stereo unspecified), for which the inhibition was 13.2%.
The figure for `COCC(C)NC(=S)Nc1ccccc1[N+](=O)[O-]` (stereo unspecified) is -3.3%; for `O=C1/C(=C/c2ccc(Cl)cc2)NC(=S)N1Cc1cccnc1` it is -2.2%.
Then `CCCC1C2CN(C(C)C)CC=C2C(C#N)=C(N)C1(C#N)C#N` (stereo unspecified), with 112% (active); and `CCN1C(=O)/C(=C/C=C2\N(CC)c3cc(S(=O)(=O)N(C)C)ccc3N2c2ccccc2)SC1=S`, with 62% (active); and `O=C(COC(=O)Cn1cnc2ccccc2c1=O)Nc1cc(Cl)ccc1[N+](=O)[O-]`, with -6.5%.
For the compound `CCN(CC(=O)NC1CCS(=O)(=O)C1)c1nc(-c2ccccc2)nc2ccccc12` (stereo unspecified), the inhibition was 1.8%.
The figure for `COc1ccc(NC(=O)c2cc3c([nH]c4ccccc43)c(C)n2)cc1` is -5.7%; for `O=C(Nc1ccc(S(=O)(=O)Nc2ccccc2)cc1)c1ccc(CN2CCOCC2)cc1` it is -0.3%.
The figure for `Cc1cccc(Cc2cnc(N3C(=N)SC(C)C3=O)s2)c1` (stereo unspecified) is -5.2%.
The figure for `CC(=O)Nc1sc(N/N=C\c2ccc(O)cc2)nc1-c1cccs1` is -8.9%; for `Cc1ccc(F)cc1NC(=O)CSc1nc(Nc2ccccc2)nc(N2CCOCC2)n1` it is 17.7%.
For `COC(=O)c1sc(N2C(=O)C(O)=C(C(=O)c3ccc(C)o3)C2c2ccc(F)cc2)nc1C` (stereo unspecified), the inhibition was 100% (active).
The figure for `CCCN1C=CC(=C/C=C(\C#N)C(=O)OCC)C=C1` is 7.2%; for `Cc1[nH]c2ccccc2c1/C=C/C(=O)c1ccccc1` it is 4.5%; for `CCCC1C2CN(C(C)=O)CC=C2C(C#N)=C(N)C1(C#N)C#N` (stereo unspecified) it is 8.7%.
Then `Cc1oc(-c2ccc(Cl)cc2)nc1CS(=O)CC(=O)NCCCN(C)C1CCCCC1` (stereo unspecified), with -9.6%; and `O=C(CCN1C(=O)/C(=C\C=C\c2ccccc2)SC1=S)Nc1ccc(C(=O)O)cc1`, with 1.6%.
The figure for `COc1ccccc1OCCNC(=O)Nc1cc(F)c(F)cc1Cl` is 3.6%; for `N#CC1=C(N)C(C#N)(C#N)[C@H](c2ccoc2)[C@H]2CN(Cc3ccccc3)CC=C12` it is 9.6%; for `Cc1ccc(OCC(=O)N2CCN(C(=O)c3ccncc3)CC2)cc1` it is -6.5%.
Turning to `COC(=O)c1cc(NC2c3ccccc3C(=O)N2c2cccnc2)cc(C(=O)OC)c1` (stereo unspecified), the inhibition was -4%.
Then `COc1ccc(C2CC(c3ccc(F)cc3)=NN2c2ccccc2)cc1OC` (stereo unspecified), with -7.1%.
Then `CCOC(=O)C1=C(O)c2ccccc2C(=O)/C1=C\c1ccc(CC)cc1`, with 31.1%; and `Cc1cc(SCC(=O)N/N=C/c2ccc(C(=O)O)cc2)nc2ccccc12`, with 1.1%; and `O=C1CC(c2ccccc2)N1c1ccccc1` (stereo unspecified), with 8.1%.
`Cc1cc(=O)oc2c(C)c3occc3cc12`: the inhibition was -1.8%.
For the compound `Cc1[nH]c2ccccc2c1/C=C/c1cc[n+](C)cc1`, the inhibition is 71.2% (active).
Then `COc1cc(/C=C2\C(=N)N3N=C(S(C)(=O)=O)SC3=NC2=O)cc(OC)c1OCCOc1ccccc1C`, with 3.6%.
Then `Cc1c(C(=O)Nc2ccc(Cc3ccncc3)cc2)cccc1[N+](=O)[O-]`, with -1.8%; and `COc1ccc(C2SCCN2C(=S)Nc2ccc(F)cc2)cc1` (stereo unspecified), with -0.3%; and `COC(=O)c1cnn(-c2ccc(F)cc2F)c1/C=N/NC(N)=S`, with 17.4%.
For the compound `CCOc1ccccc1/C=N/NC(=O)c1c(C)nc2ccc(Br)cn12`, the inhibition was 10.2%.
The figure for `O=C(/C=C/c1ccncc1)c1cc(Cl)ccc1O` is 96.6% (active); for `CCCCc1nc(SCC(=O)Nc2cccc(Cl)c2)n[nH]1` it is -17%; for `FC(F)(F)c1ccccc1N/N=C/c1cccnc1` it is -3.9%.
The figure for `CCCCc1ccc(/C=C2\C(=O)c3ccccc3C(O)=C2C(=O)OCC)cc1` is 59% (active); for `CCOCCCNC(=O)C(c1ccc(Cl)cc1)N1CCN(c2ccccc2)CC1` (stereo unspecified) it is 5.9%.
Then `CCN(C(=O)C(C)OC(=O)C1C(C(=O)OC)=C(C)NC(C)=C1C(=O)OC)c1ccccc1` (stereo unspecified), with -20.3%.
As to `O=c1[nH]cnc2sc3c(c12)CN(Cc1ccccc1)CC3`, the inhibition is -2.4%.
For the compound `CCC1CCCCN1S(=O)(=O)c1ccc(NC(=O)c2ccncc2)cc1` (stereo unspecified), the inhibition was -21.5%.
With `CCN1C=CC2=C(C#N)C(N)C(C#N)(C#N)C(c3ccccc3C(F)(F)F)C2C1` (stereo unspecified), the inhibition was 12.6%.
Take `COCc1cc(/C=N\NC(=O)Cc2ccc(Cl)cc2)ccc1OC`: the inhibition was 1.9%.
The figure for `O=Cc1[nH]c2ccccc2c1N(C(=O)CCl)c1ccc([N+](=O)[O-])cc1` is 80.7% (active).
Consider `CCCc1c(O)nc(SCC(=O)NCc2ccco2)[nH]c1=O`, for which the inhibition is -14.7%.
The figure for `CCCS(=O)(=O)c1c(S(=O)(=O)CCC)c2c3ccccc3ccn2c1C(N)=O` is -10.5%.
The figure for `CC1Cc2ccccc2N1C(=O)CN(C)S(=O)(=O)c1cccc2cccnc12` (stereo unspecified) is -6.9%; for `CC(C)Cn1c(N)c(C(=O)COC(=O)/C=C/c2cccs2)c(=O)n(C)c1=O` it is 12.1%.
Take `CCC1C2CN(C(C)=O)CC=C2C(C#N)=C(N)C1(C#N)C#N` (stereo unspecified): the inhibition was -14.1%.
The figure for `COc1ccc(NC(=S)N(CCN2CCOCC2)Cc2cc3cc4c(cc3[nH]c2=O)OCCO4)cc1` is 98.1% (active); for `COc1ccccc1/C=C/C(=C1/C(=O)N(c2ccccc2)N=C1C)c1ccc(C)cc1` it is -2%.
As for `COc1ccc2nc(N=NC3=C(O)CC(C)(C)CC3=O)sc2c1`, the inhibition was 0.7%.
